These entries were drawn from the full list.
aSyn UTR act – Activators working through SNCA 5'UTR binding (MLPCN) | alpha-synuclein 5'UTR reporter, activators screen | activity score, % (tested at 7.5 µM), hits read low | hit rate 7.1% among 300,000 | AID 1814; in the data active = activity score below about -60%
Each line names hits and unclear results; the compound was inactive in the other large screens.

O=C(/C(=C/c1ccc(Cl)cc1)c1nc2ccccc2[nH]1)c1cccs1	aSyn UTR act -178
CCOC(=O)c1cc2c(nc1N)CC(C)(CC)OC2 (configuration not stated)	aSyn UTR act -100.7
C=CS(=O)(=O)c1ccc(Oc2ccc(S(=O)(=O)C=C)cc2)cc1	aSyn UTR act -108
CC(=O)NCCc1nc2cc(NC(=O)c3ccccc3Cl)ccc2n1C	aSyn UTR act -62
CCCOc1ccc(-c2cc(C(=O)NCC3CCCO3)c3ccccc3n2)cc1 (configuration not stated)	aSyn UTR act -73
CC(C)CC(NC(=O)C1CCC(C)CC1)C(=O)Nc1ccc2c(c1)OCCO2 (configuration not stated)	aSyn UTR act -62
C=CCN=Cc1sc2ccc(OCC)cc2c1O	aSyn UTR act -115
Cc1ccc(NC(=S)c2ccc(N(C)C)cc2)cc1	none
COc1ccc(/C=C2\SC(=S)N(Cc3cccnc3)C2=O)cc1C	aSyn UTR act -126.6
COc1ccccc1Nc1ncnc2c1cnn2-c1cccc(C)c1	aSyn UTR act -84
Cc1ccc(C(=O)Oc2ccc(/C=N/NC(N)=O)cc2)cc1	aSyn UTR act -124
COC(=O)c1ccc2nc(-c3ccc4c(c3)OCO4)cn2c1	none
Cc1cccc(-c2nnc(NC(=O)c3cccs3)s2)c1	aSyn UTR act -113
Cc1ccc(C)c(OCC(=O)Nc2c[nH]c(=O)[nH]c2=O)c1	none
O=C(N/N=C/c1ccc(Br)cc1)c1ccc(F)cc1	aSyn UTR act -78
Nc1ccc2nc(SCC(=O)N3CCOCC3)sc2c1	aSyn UTR act -71
O=C(Nc1ccc(Cl)cc1)c1ccc2nsnc2c1	aSyn UTR act -202
c1ccc2nc(-c3ccc(-n4ccnc4)cc3)ccc2c1	aSyn UTR act -223.8
CCOc1cc(CNc2ccccc2)cc(Br)c1OCC(=O)NC(C)(C)C	none
CCOc1ccc(/C=C/c2nc(C#N)c(NCCCOC)o2)cc1	aSyn UTR act -150
Cn1c(/C=C/c2cccc([N+](=O)[O-])c2)c([N+](=O)[O-])c(=O)n(C)c1=O	aSyn UTR act -194
O=c1c2ccccc2oc2cc(C#Cc3ccccn3)ccc12	aSyn UTR act -66.7
Cc1cc(C)nc(N/N=C/c2cccc(Cl)c2)n1	aSyn UTR act -93
CN(C)CCCNC(=S)NCC(c1ccc(Cl)cc1Cl)c1c[nH]c2ccccc12 (configuration not stated)	none
c1ccc(N/N=C(\Cc2nc3ccccc3[nH]2)c2ccccc2)cc1	aSyn UTR act -102
CN(C)CCN(C(=O)c1ccc(S(=O)(=O)N(C)c2ccccc2)cc1)c1nc2cc3c(cc2s1)OCCO3	aSyn UTR act -64
COc1cccc([C@@H]2Oc3ccc(OC)cc3C(=O)[C@H]2O)c1	aSyn UTR act -138.4
Cc1sc(NC(=O)c2ccccc2F)c(CN2CCCCC2C)c1C (configuration not stated)	aSyn UTR act -296
C=CCn1c(SCc2c(C)noc2C)nc2ccccc2c1=O	none
Cc1ccc(Cn2ccc(NC(=O)c3noc4c3CCCC4)n2)cc1	aSyn UTR act -110.7
Cc1ccc(NC(=O)C2C3/C=C\CCCCC32)cc1C (configuration not stated)	aSyn UTR act -115
CC(=O)Nc1ccc2nc(C)n(Cc3ccc(Cl)cc3)c(=O)c2c1	aSyn UTR act -78
COc1ccc(-c2nc(NC(=O)Cn3c(=O)oc4ccccc43)sc2C)cc1	aSyn UTR act -70
C=C(C)c1cccc(C(C)(C)NC(=O)Nc2ccc(C)cn2)c1	aSyn UTR act -91
S=C(NCCc1ccccn1)NC1CC2CCC1C2 (configuration not stated)	aSyn UTR act -62.4
Cc1ccc(NC(=O)COc2ccccc2C=O)cc1Cl	aSyn UTR act -121
Cc1cc(C(=O)NNC(=S)NC(=O)/C=C/c2ccccc2Cl)n[nH]1	aSyn UTR act -94
COc1ccc(-c2ccc(SCC(=O)NCc3ccco3)nn2)cc1	aSyn UTR act -78
Cc1ccc(OCC(=O)Nc2cccc(O)c2)cc1C	aSyn UTR act -172.1
O=C(NC(=S)NNC(=O)[C@H]1C[C@@H]1c1ccccc1)c1cccc(F)c1	none
O=[N+]([O-])c1nn(-c2ccc3c(c2)OCCO3)n(O)c1=NCc1ccc(F)cc1Cl	aSyn UTR act -139.6
O=C(NCc1ccco1)Nc1ccc(Br)cc1	aSyn UTR act -119
COc1ccc(C(CNC(=O)c2sccc2C)N2CCOCC2)cc1 (configuration not stated)	aSyn UTR act -69.9
COc1cccc(NC(=O)COc2cc(O)c3c(c2)OC(C)(C)CC3=O)c1	aSyn UTR act -87
O=C(N/N=C/C(Br)=C\c1ccccc1)c1cccs1	aSyn UTR act -318
Cn1c(CN2CCCCC2)nc2cc(NC(=O)c3cccc(Br)c3)ccc21	aSyn UTR act -99
COc1ccc(CNC(=O)CN(c2cc(C)cc(C)c2)S(=O)(=O)c2c(C)[nH]c(=O)[nH]c2=O)cc1	aSyn UTR act -81
Cc1[nH]c2ccccc2c1N=Nc1ccccc1C(=O)O	aSyn UTR act -70.0
Cc1scc(C(=O)N/N=C/c2ccc(Cl)s2)c1C	aSyn UTR act -93
Cc1cnc(NC(=O)/C=C/c2ccc(Br)o2)s1	aSyn UTR act -106
COc1ccc(C2=NOC(CN3C(=O)c4ccccc4S3(=O)=O)C2)cc1 (configuration not stated)	aSyn UTR act -175.4
O=C(Nc1ccc(Cl)c(Cl)c1)N1CC=CCC1	aSyn UTR act -122
Nc1cc(N)nc(SCCOc2ccccc2F)n1	aSyn UTR act -81
Cc1ccc2nc(CCc3ccc(N)cc3)[nH]c2c1	aSyn UTR act -135.9
O=C(Nc1ccccc1O)c1ccc(NS(=O)(=O)c2cccc3cccnc23)cc1	aSyn UTR act -605
N/C(=N\OC(=O)c1ccco1)c1cccc([N+](=O)[O-])c1	aSyn UTR act -210
CNC(=O)c1ccc(NC(=O)Nc2ccccc2)cc1	aSyn UTR act -71.1
Cc1ccc(-c2cnn(-c3cccc([N+](=O)[O-])c3)c2N)cc1	aSyn UTR act -105.2
CCc1ccc2nc(N(CCCN(C)C)C(=O)c3ccc(S(=O)(=O)N(C)C4CCCCC4)cc3)sc2c1	none
O=C(N/N=C/c1ccccn1)c1c[nH]c2ccccc12	aSyn UTR act -79
COCCSc1nnc(NC(=O)c2ccc3c(c2)OCO3)s1	aSyn UTR act -118.2
Cc1ccc(Sc2cnc3ccccc3n2)cc1	aSyn UTR act -176
O=C(NC(=O)c1ccccc1)Nc1ccccc1	none
Cc1nc2ccc(-c3ccccc3)cc2o1	aSyn UTR act -79.1
CCNC(=O)NC(=O)C(C)Oc1ccc(Br)cc1Br (configuration not stated)	aSyn UTR act -78
COc1ccc2[nH]c3c(NCCC4=CCCCC4)ncnc3c2c1	aSyn UTR act -194.8
CN(C)CCNC(=O)C(=O)Nc1ccc2c(c1)N(S(=O)(=O)c1cccs1)CCC2	aSyn UTR act -63.2
COc1cccc(/C=N/Nc2ccc([N+](=O)[O-])cn2)c1O	none
CCCC(=O)NC(c1ccc(OC)cc1)c1ccc2cccnc2c1O (configuration not stated)	none
Cc1cccc(NC(=O)c2cc(-c3ccc(C)c(C)c3O)n[nH]2)c1	aSyn UTR act -211
O=C(Nc1ccc(N2CCOCC2)cc1)Nc1ccc(Cl)c(Cl)c1	aSyn UTR act -139.2
CCCN1CCC(=O)N([C@H](CSc2ccc(C)cc2)c2ccccc2)CC1	aSyn UTR act -181
COC(=O)CSc1nc2cc3c(cc2cc1C#N)OCO3	aSyn UTR act -201
ONC(=Nc1ccc(Cl)cc1)c1ccc(Cl)cc1	aSyn UTR act -100
CCOc1ccccc1N/C=C(\C#N)c1nc2ccccc2n1C	aSyn UTR act -75.8
Cc1ccc2nc(-c3ccc(N4C(=NC(=O)CCC(=O)O)SC5CS(=O)(=O)CC54)cc3)sc2c1 (configuration not stated)	aSyn UTR act -92
